Hits are enriched below; roughly 2.3% of the tested compounds scored in any of these assays.
JMJD2E inh – inhibitors of human JMJD2E histone demethylase | B2RXH2 | Potency, µM (top dose mostly 57.1 µM), usual class: inhibitors | JMJD2E catalytic domain, FDH-coupled NADH fluorescence (FDH is formaldehyde dehydrogenase) | 230,000 compounds, 1.6% hits; active = well fitted inhibition curve with a large enough effect, not every such curve was filed as active; inconclusive = small, poorly fitted or top-dose-only effect, or another doubt; inactive = no such curve, though single readings can be large or run the other way; note: nearly all actives have a fitted effect of over 50% in size
Target sequence (B2RXH2 1-337 limits assumed): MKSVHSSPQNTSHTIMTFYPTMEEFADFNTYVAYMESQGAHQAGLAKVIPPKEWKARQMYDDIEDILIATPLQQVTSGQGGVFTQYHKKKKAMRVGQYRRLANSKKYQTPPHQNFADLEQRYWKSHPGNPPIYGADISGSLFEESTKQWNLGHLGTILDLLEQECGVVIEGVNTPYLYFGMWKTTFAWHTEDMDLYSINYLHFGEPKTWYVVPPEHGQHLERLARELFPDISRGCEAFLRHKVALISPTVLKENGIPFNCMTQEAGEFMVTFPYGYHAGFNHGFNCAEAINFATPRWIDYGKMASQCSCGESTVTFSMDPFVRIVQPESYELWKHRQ
RGS12 GoLoco inh – blocks human Gai1 binding to RGS12 GoLoco peptide, red readout | P63096 | Gai1:RGS12 GoLoco peptide FP, rhodamine, 10 min | Potency, µM (highest dose often 61.6 µM), most hits filed as inhibitors | 230,000 compounds, 0.44% hits | AID 880; active = well fitted inhibition curve with a large enough effect, not every such curve was filed as active; inactive = no such curve, though single readings can be large or run the other way; note: nearly all actives have a fitted effect of over 30% in size
HTT aggregate – reduces HttQ103-GFP aggregates in PC12 cells; PC12 HttQ103-GFP aggregates, Acumen cytometry, 40 h; Potency, µM (highest dose often 46.1 µM), hits mostly inhibitors; 220,000 compounds, 1.1% hits; note: nearly all actives have a fitted effect of over 60% in size
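Quantitative HTS on tebufenozide-induced (100 nM) PC12 cells stably expressing polyQ103 Huntingtin exon 1–GFP. Reduction of bright GFP aggregates, detected by laser scanning cytometry after lysis, identified actives across the titration.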
FBPA coupling cs – coupling enzyme interference in Giardia aldolase counter-screen. coupling enzyme system counterscreen, AmpLite Red fluorescence. activity change, negative = inhibition, % at 58.2 µM, hits read low. 290,000 compounds, 0.67% hits. AID 2472; in the data active = activity change below about -30%
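Coupling enzymes only (glyceraldehyde-3-phosphate) + compound, at 57.5 uM final, 10 min RT; add substrate/coupling/AmpLite Red mix, 20 min RT; fluorescence ex 525/em 598 nm. Actives flag coupling-system interference.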
HTT cytoprotect – protects HTT-Q103 PC12 cells, measured by ATP; PC12 HTT-Q103 induced, cytoprotection, ATP luminescence, 40 h; Potency, µM (highest dose often 56.4 µM), usual class: activators; 230,000 compounds, 0.14% hits; AID 1471; note: nearly all actives have a fitted effect of over 45% in size
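PC12 cells stably carrying ecdysone-inducible Htt exon 1 (Q103)–GFP were induced with 100 nM tebufenozide (final) alongside library compounds in a dose series. Cytoprotection was scored as retained ATP by ATPlite luminescence.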
VDR inh – blocks the human vitamin D receptor; P11473; VDR-SRC2-3 peptide fluorescence polarization, 2 h; 400,000 compounds, 0.93% hits; Potency, µM, hits mostly inhibitors
Target sequence (P11473 whole entry, looked up): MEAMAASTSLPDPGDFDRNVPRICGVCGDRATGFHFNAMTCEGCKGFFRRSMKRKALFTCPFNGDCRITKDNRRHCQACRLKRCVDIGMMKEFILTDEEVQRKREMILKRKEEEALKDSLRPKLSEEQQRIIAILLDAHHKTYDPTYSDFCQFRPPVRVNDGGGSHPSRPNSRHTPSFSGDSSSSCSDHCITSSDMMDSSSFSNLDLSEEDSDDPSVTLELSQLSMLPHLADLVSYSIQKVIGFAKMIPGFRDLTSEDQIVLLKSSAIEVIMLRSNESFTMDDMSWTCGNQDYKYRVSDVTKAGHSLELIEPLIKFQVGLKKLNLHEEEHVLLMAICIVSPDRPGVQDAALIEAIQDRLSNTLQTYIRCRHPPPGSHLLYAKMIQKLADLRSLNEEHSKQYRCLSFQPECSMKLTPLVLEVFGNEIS
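Fluorescence polarization assay measuring small-molecule disruption of VDR binding to the coregulator peptide SRC2-3. Compounds were pin-transferred (23 nl) into the reagent mix and incubated 2 h at room temperature before reading.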
Numbers stand for hits; – = inactive; ? = inconclusive; · = no result shown; ! = not active in a repeat; [ ] = another dose, or the depositor's remark. Unless noted, calls come from the whole dose curve; as a rule, active = well fitted curve in the direction sought with a large enough effect; inconclusive = small, poorly fitted or top-dose-only effect, or another doubt; inactive = no such curve, though single readings can be large; an effect the other way counts as inactive or inconclusive.

SMILES	JMJD2E inh	RGS12 GoLoco inh	HTT aggregate	FBPA coupling cs	HTT cytoprotect	VDR inh
COC1=C(Br)C(=O)c2ncccc2C1=O	·	·	·	·	·	3.55µM
Cc1ccc(Nc2ncnc3nc[nH]c23)cc1	·	·	·	·	·	–
Cc1cccc(Nc2n[nH]c(=S)s2)c1C	13µM	–	–	–	–	–
Cc1cc2cc(C=C(C#N)C#N)c(Cl)nc2cc1C	?	–	?	–	·	50µM
O=C1CC(c2nc(-c3ccc(Cl)cc3)no2)CN1c1ccc2c(c1)OCCO2 (stereo unspecified)	·	·	·	·	·	–
O=C(NCC1CCCO1)c1coc2nc3ccccc3nc12 (stereo unspecified)	?	–	–	–	–	–
CNc1nc(-c2ccccc2Cl)nc2ccccc12	–	–	·	–	–	?
CC(C)N1CCc2c(sc(NC(=S)NC(=O)c3ccccc3)c2C#N)C1	–	–	–	-39	–[10 µM]	–
COc1ccc(C(CNC(=O)c2cccc(S(=O)(=O)NCc3ccccc3)c2)N(C)C)cc1 (stereo unspecified)	·	·	·	·	·	–
O=S(=O)(O)c1ccc(-c2nnc(-c3ccccn3)nc2-c2ccc(S(=O)(=O)O)o2)o1	·	–[14.2 µM]	·	·	–[10 µM]	·
Cc1c(N(C)S(=O)(=O)c2cccc(C(=O)NCC3CCCO3)c2)c(=O)n(-c2ccccc2)n1C (stereo unspecified)	·	·	·	·	·	–
O/C(=C\c1nc2ccccc2nc1/C=C(\O)c1ccccc1)c1ccccc1	–	–	?	-47.9	–	79.4µM
COC(=O)c1ccccc1NC1=C/C(=N\S(=O)(=O)c2ccc(C(=O)O)cc2)c2ccccc2C1=O	·	·	·	-48.2	·	25.1µM
Cc1nnc(N/N=C/c2ccccc2O)n1N	–	–	–	-31	–	–
COc1ccccc1CN1C[C@@H]2C[C@@H](c3ccccc3C)N3CCC[C@@]23C1=O	–	–	–	–	–	–
O=C(c1ccc(Cl)cc1)c1coc2ccc(O)cc12	–	–	0.63µM	–	–	–
Cc1ccccc1-n1nnnc1SCC(N)=O	–	–	–	–	–	–
O=C(c1ccco1)N1CCc2ccccc21	–	–	–	–	–	–
Cc1ccc(C(=O)c2cc([N+](=O)[O-])ccc2N2CC(C)OC(C)C2)cc1 (stereo unspecified)	–	–	–	–	–[10 µM]	89µM
COc1ccc(C(Nc2ccccn2)c2oc(CO)cc(=O)c2O)cc1 (stereo unspecified)	?	–	–	–	·	?
Cc1cccc(NC(=O)c2oc3c(c2C)-c2[nH]ncc2CC3)c1C	·	·	·	·	·	–
COc1ccc(-c2cc(=O)oc3cc(OC(=O)C4CCCCC4)c(Cl)cc23)cc1	–	–	0.28µM	–	–[10 µM]	–
COc1ccc2c(c1)CC/C(=C/c1ccncc1)C2=O	–	–	–	–	–[10 µM]	?
O=C(Cc1cccc(NC(=O)C2CCCN(C(=O)C3CCCC3)C2)c1)Nc1ccc(C(=O)N2CCOCC2)cc1 (stereo unspecified)	·	·	·	·	·	–
O=C1c2ccccc2C(=O)c2c1ccc(N1C(=O)c3ccccc3C1=O)c2-c1c(N2C(=O)c3ccccc3C2=O)ccc2c1C(=O)c1ccccc1C2=O	·	·	·	·	–[10 µM]	·
SMILES	JMJD2E inh	RGS12 GoLoco inh	HTT aggregate	FBPA coupling cs	HTT cytoprotect	VDR inh
CN(CC(=O)Nc1ccc(F)cc1)C(=O)COC(=O)CCN1C(=O)C2CC=CCC2C1=O (stereo unspecified)	·	·	·	·	·	–
CC(=O)/C(=C/c1ccccc1)C(=O)Nc1ccccc1C	–	–	–	–	–	22µM
C/C(CC1CC2=C(CC1(C)C)C(C)(C)CCC2)=N\NC(N)=S (stereo unspecified)	–	–	–	–	–	79µM
Cc1sc2nc(CN3CCCC3)nc(Cl)c2c1C	?	–	13µM	–	–[10 µM]	?
COc1ccc(C(C)C)cc1S(=O)(=O)NC1CCCC1	·	·	·	·	·	–
Cc1ccc(Nc2nc(N)c([N+](=O)[O-])c(NCCO)n2)cc1	–	–	–[9.22 µM]	–	?	–
Cc1nn(-c2ccccc2)c2c1C1(C(=O)N3c4c(cccc41)C(C)CC3(C)C)C(C#N)=C(N)O2 (stereo unspecified)	?	–	?	-59	–	–
Cc1c(Cl)cccc1NC(=O)CSc1nc(=O)n(Cc2cccnc2)c2c1CCC2	·	·	·	·	·	–
CCSC1=NSC2=NC(=O)/C(=C\c3coc4ccccc4c3=O)C(=N)N12	?	–	–	–	–[10 µM]	79µM
O=C(Nc1nnc(C2=COCCO2)o1)c1cccc([N+](=O)[O-])c1	·	·	·	·	·	–
Oc1c(Cl)cc(Oc2cc(Cl)c(O)c(CN3CCOCC3)c2)cc1CN1CCOCC1	·	·	·	·	·	–
CC1=C(C)C(=O)C(N2CCOCC2)=CC1=O	–	–	?	-60	–[10 µM]	–
CCOCCCNC1=C(Cl)C(=O)c2ccccc2C1=O	?	3.16µM	–[9.22 µM]	–	–[10 µM]	?
CCOC(=O)C(=CNNc1ccccc1)C(=O)OCC	–	–	–[9.22 µM]	–	–[10 µM]	50µM
CN1C(=O)/C(=C\c2ccco2)N=C1c1ccc(Cl)cc1Cl	–	–	–[9.22 µM]	–	–[10 µM]	–
CC(=O)N1CCN(c2ccc(Oc3ncnc4sccc34)cc2)CC1	–	–	18µM	–	–[10 µM]	–
Nc1cccn2c(-c3ccc(Cl)cc3)cnc12	?	–	–	-31	–	–
O=C(NCc1ccncc1)c1ccc(S(=O)(=O)Nc2ccccc2)cc1	·	·	·	·	·	–
O=C1C=CC2=C3c4cc(O)c(O)cc4C[C@@]3(O)COC2=C1	15.8µM	0.355µM	·	–	?	11.2µM
O=C(Nc1ccccc1)Nc1cccc(C(F)(F)F)c1	–	–	22µM	–	–	–
CCc1ccc(S(=O)(=O)Nc2cc(SCC(=O)O)c(O)c3ccccc23)cc1	?	–	–[9.22 µM]	-42	?	?
CCC(C)NC(=S)N1CCN(Cc2ccccc2)CC1 (stereo unspecified)	–	–	0.56µM	–	·	–
CC(C)(C)OC(=O)N1CC=C2C(C#N)=C(N)C(C#N)(C#N)C(c3cccs3)C2C1 (stereo unspecified)	?	–	–	–	–[10 µM]	35.5µM
Cc1ccnc(NC(c2ccccc2O)c2oc(CO)cc(=O)c2O)c1 (stereo unspecified)	?	–	–	-33	–	–
Cc1ccc(C(=O)O[C@@H](C(=O)O)[C@@H](OC(=O)c2ccc(C)cc2)C(=O)O)cc1 (tested in a mixture with another compound)	·	·	·	·	–[1.9 µM]	·
SMILES	JMJD2E inh	RGS12 GoLoco inh	HTT aggregate	FBPA coupling cs	HTT cytoprotect	VDR inh
COc1ccc(-n2cc(-c3ccccc3)nc2SCC(=O)Nc2ccccc2)cc1Cl	·	·	·	·	·	–
CCCCn1c(N)c(N(CCOC)C(=O)c2nn(CC)c(=O)c3ccccc23)c(=O)[nH]c1=O	·	·	·	·	·	–
c1cncc(CNc2cc(-c3ccoc3)ncn2)c1	·	13µM	·	–	–	22µM
Cc1cc(/C=N/n2cnnc2)c(C)n1-c1ccc(OCc2ccc(Cl)cc2)cc1	?	–	2.5µM	–	–	–
c1ccc2c(c1)OCC(c1csc3ncnc(N4CCCCC4)c13)O2 (stereo unspecified)	–	–	11µM	–	–[10 µM]	–
O=C(CCN1C(=O)/C(=C\c2ccccc2Cl)SC1=S)Nc1cccnc1	·	·	·	–	·	–
Cc1cccc(-n2c(C)cc(/C=C3\C(=N)N4N=C(CC(C)C)SC4=NC3=O)c2C)c1	?	–	–	–	–[10 µM]	–

Source: PubChem
